# Shown are actives, neighbours in structure and some others; about 3.5% of the full set was active somewhere.
# GPR151 activ – activators of human GPR151, primary screen, cell-based, PathHunter beta-arrestin, luminescence; PathHunter beta-arrestin GPR151 cells; activation, % at 11.2 µM; AID 1508602, 2020; hit rate 1% among 650,000; G-protein coupled receptor 151 (Homo sapiens), Q8TDV0; in the data active means activation above about 4.9%;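 further: 0% = median of compound wells and 100% = cells with positive control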
# MITF inh – MITF inhibitors, primary screen, biochemical, AlphaScreen, human; Microphthalmia-associated transcription factor (Homo sapiens), O75030; inhibition, % at 2.6 µM; AlphaScreen MITF homodimerization, bead proximity signal; hit rate 0.91% among 650,000; AID 1259374, 2018; in the data active means inhibition above about 50%;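 further: 0% = vehicle wells with protein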
# Target sequence (O75030 whole entry, looked up): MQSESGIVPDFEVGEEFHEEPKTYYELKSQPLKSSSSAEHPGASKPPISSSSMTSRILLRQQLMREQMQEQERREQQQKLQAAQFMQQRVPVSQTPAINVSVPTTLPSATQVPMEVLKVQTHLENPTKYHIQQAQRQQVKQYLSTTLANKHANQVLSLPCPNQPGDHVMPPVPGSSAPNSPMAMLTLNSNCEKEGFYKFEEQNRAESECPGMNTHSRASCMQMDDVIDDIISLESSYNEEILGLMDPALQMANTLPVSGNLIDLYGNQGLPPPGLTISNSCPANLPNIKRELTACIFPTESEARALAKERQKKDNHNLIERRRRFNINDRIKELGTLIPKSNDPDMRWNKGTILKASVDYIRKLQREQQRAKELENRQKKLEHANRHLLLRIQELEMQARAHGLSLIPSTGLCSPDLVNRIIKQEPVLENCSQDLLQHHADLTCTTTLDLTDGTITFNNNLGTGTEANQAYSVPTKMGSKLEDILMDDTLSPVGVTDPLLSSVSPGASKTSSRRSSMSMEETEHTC
# FBW7 activator – FBW7 E3 ligase activators, primary screen, biochemical, AlphaScreen, human. hit rate 0.13% among 650,000. F-box/WD repeat-containing protein 7 (Homo sapiens), Q969H0. AID 1259310, 2017. normalized activity (activation), % at 26.1 µM. AlphaScreen FBW7–phospho-cyclin E peptide binding, activator screen; in the data active means normalized activity above about 1.9%;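 further: purified mutant Fbw7 with reduced substrate affinity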
# TEAD-YAP block – TEAD-YAP interaction inhibition, primary screen, TEAD-YAP interaction inhibitor project, luminescence, HEK-TIYL cells; TEAD-Gal4/YAP UAS-luciferase luminescence; inhibition, % at 9.12 µM; hit rate 1.4% among 640,000; AID 1259422, 2018; in the data active means inhibition above about 32%;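 further: 0% = median of test compound wells and 100% = reference inhibitor wells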
# Numbers without * were called inactive.
SMILES,GPR151 activ,MITF inh,FBW7 activator,TEAD-YAP block
CCOc1ccc2ncc(C#N)c(Nc3cc(OC)cc(OC)c3)c2c1,0,-10,0,45*
O=C(Nc1cccc(-c2ccc(N3CCOCC3)nn2)c1)c1ccc(F)c(F)c1,1,8,0,-15
NC(=O)C1CCN(C(=O)/C=C/c2ccc([N+](=O)[O-])cc2)CC1,4,20,0,-4
O=c1c2ccccc2nc(N2CCOCC2)n1Cc1ccccc1,2,10,0,0
COc1cccc(C(=O)NNC(=O)C(=O)NC(C)C)c1,0,10,0,0
Fc1ccccc1Nc1nnc(SCC2CCCCO2)s1 (stereo not given),-10,-1,0,73*
CCN(CC)c1ccc(/C=N\NC(=O)c2cc([N+](=O)[O-])cc([N+](=O)[O-])c2)c(O)c1,-1,11,0,4
CC1(C)CC(=O)C2=C(C1)OC(N)=C(C#N)C2c1cc(C(C)(C)C)c(O)c(C(C)(C)C)c1 (stereo not given),1,11,0,80*
CC1=NOC(=O)/C1=C/c1ccccc1O,0,55*,0,-5
COCCN(C(=O)Nc1cccc(C(C)=O)c1)C1CCN(CCc2cccs2)CC1,4,19,1,-2
Cc1ccnc(Nc2nc(-c3ccccn3)cs2)c1,-3,103*,-2,73*
Cc1[nH]c2ccc(-c3nnc(SCC(=O)Nc4cccc([N+](=O)[O-])c4)n3-c3ccccc3)cc2c1C,1,17,2.4*,2
Clc1ccc(CNc2ncnc3sccc23)cc1,1,-3,0,52*
O=C(COc1ccc(Br)cc1Br)Nc1cccc(O)c1,3,2,0,69*
Cc1cc(C)c(NC(=O)c2cc([N+](=O)[O-])ccc2N2CCOCC2)c(C)c1,0,-4,0,2
O=C(O)c1cc(O)c2c(c1)[C@@H]([C@H]1c3cc(C(=O)O)cc(O)c3C(=O)c3c(O[C@H]4O[C@H](CO)[C@@H](O)[C@H](O)[C@H]4O)cccc31)c1cccc(O[C@H]3O[C@H](CO)[C@@H](O)[C@H](O)[C@H]3O)c1C2=O,-1,121*,-1,5
COc1cccc2c1OC(c1ccccc1Cl)N1N=C(c3ccc(C)o3)CC21 (stereo not given),-1,3,0,44*
Cc1cc2[nH]c(=O)c(=O)[nH]c2cc1S(=O)(=O)N(C)Cc1ccccc1,0,5,0,1
O=C1N=C(N2CCCC(CO)C2)S/C1=C/c1cccc2ccccc12 (stereo not given),-2,2,0,61*
Cc1ccccc1N1C(=O)CN(Cc2c[nH]c3ccccc23)CC1C (stereo not given),0,-3,0,-10
CCN(c1cccc(C)c1)S(=O)(=O)c1ccc2c(c1)oc(=O)n2C,0,4,0,44*
NC(=O)c1cnc(-c2ccc(N3CCOCC3)nc2)s1,-8,6,0,63*
C=C(C)CC(NCc1ccccc1)c1ccco1 (stereo not given),-1,38,0,2
CCc1cc(OCCN2CCNCC2)ccc1Cl,2,29,0,-3
Cc1[nH]n2c(=O)cc(C(C)(C)C)nc2c1-c1cccs1,-1,13,0,50*
SMILES,GPR151 activ,MITF inh,FBW7 activator,TEAD-YAP block
OCC1CCCN1c1nc(NC2CC2)c2[nH]cnc2n1 (stereo not given),0,-10,0,-18
Cc1c(CN2CCC3(CC2)NC(=O)c2ccccc2O3)cnn1C,1,-7,0,0
O=c1oc2ccc3ccccc3c2cc1-c1cn2c(n1)sc1cc(Cl)ccc12,1,1,0,6
O=C(/C=C/c1ccccc1)NCc1ccco1,0,-6,0,-24
O=C(CSc1ncccc1C(=O)NCc1cccnc1)Nc1ccc(Br)cc1,0,-11,0,-7
CN1CCN(C(=O)c2cc(-c3ccc(Br)cc3)on2)CC1,-1,2,0,-43
CCCNC(=O)CCC(=O)Nc1ncc(-c2ccc(C)cc2)n1C,-1,-1,0,93*
CC1CC(C)CN(CCCNS(=O)(=O)c2ccc(Cl)s2)C1 (stereo not given),0,4,0,6
CCOC(=O)c1ccc(NC(=O)c2ccc(C)c(S(=O)(=O)N3CCOCC3)c2)cc1,1,3,0,37*
O=C(Nc1ccc(Cl)cc1)c1c(Cl)nsc1Cl,1,-22,0,76*
C=CCn1c(SCC(=O)Nc2ccccc2)nnc1-c1ccccc1O,-1,-4,0,33*
CC(C)NC1CCCc2c1[nH]c1ccc([N+](=O)[O-])cc21 (stereo not given),1,30,0,49*
CCC(=O)Nc1ccc2nn(-c3ccccc3)nc2c1,-2,0,0,37*
COc1ccc(-c2c(Nc3ccc(C)c(F)c3)c(=O)c2=O)cc1,-1,79*,1,-11
CCN(CC)c1cc(C)nc(Nc2ccc(NC(=O)C(C)C)cc2)n1,-1,13,0,48*
COc1ccc(-c2nsc3c(N4CCC(C(N)=O)CC4)ncnc23)cc1,-1,2,0,39*
CCOc1ccc(-n2c(-c3ccccc3)c[n+]3c2CCC3)cc1,0,1,0,49*
CC1=C(C(=O)OCc2ccc3c(c2)OCO3)C(c2ccc(F)cc2)NC(=O)N1 (stereo not given),1,12,0,61*
Cc1cc(C)c(C#N)c(SCc2nc3cc([N+](=O)[O-])c([N+](=O)[O-])cc3[nH]2)n1,0,5,0,86*
COc1ccc(S(=O)(=O)N2CCN(c3ccccc3F)CC2)cc1,0,22,0,-11
COC(=O)C(NC(=O)c1ccccc1)c1ccccc1 (stereo not given),-1,4,0,6
COc1ccc(CN2CCN(Cc3ccc(SC)cc3)CC2)c(OC)c1OC,0,27,0,14
O=C(N/N=C/c1ccc([N+](=O)[O-])o1)c1ccc(F)cc1,-1,1,0,37*
COC(=O)c1ccc(Nc2c3c(nc4ccccc24)CCC3)cc1,2,-3,0,46*
CCOC(=O)c1c(C)[nH]c(C(=O)N/N=C\c2ccccc2Cl)c1C,3,-7,0,40*
SMILES,GPR151 activ,MITF inh,FBW7 activator,TEAD-YAP block
CCN(CC)c1nc(Nc2ccc3c(c2)OCO3)nc(Nc2ccncn2)n1,4,-10,4.0*,-25
c1ccc(Nc2nc(-c3ccc(N4CCOCC4)nc3)nc3c2ncn3-c2ccsc2)cc1,-1,15,0,10
COc1cccc(C2=CC(c3ccccc3C)n3nnnc3N2)c1 (stereo not given),-1,-6,0,44*
CC(=O)Nc1nc2c(C)cc(N)cc2s1,0,6,30*,-40
O=C(Nc1cc(Oc2ccc(I)cc2)cc([N+](=O)[O-])c1)C12CC3CC(C1)CC(n1cnc(Cl)n1)(C3)C2,0,-13,0,-12
Cc1cc(C)n(CC(O)CN(c2cccc([N+](=O)[O-])c2)S(=O)(=O)c2ccccc2)n1 (stereo not given),1,11,0,-1
O=C(CN1CCN(c2nc(-c3ccc(F)cc3)cs2)CC1)Nc1ccccc1Cl,0,-2,0,-4
CC(=O)NCc1ccc(-c2nc3ccccc3s2)cc1,-5,-4,0,-3
COc1cc(Nc2nc3c(NCCc4ccc(O)cc4)ncnc3n2C(C)C)cc(OC)c1OC,3,7,0,32*
COc1cc(C(=O)Nc2nc(-c3ccccn3)cs2)cc(OC)c1OC,-1,31,0,73*

# From PubChem
